According to ChEMBL document CHEMBL3988442, “University of Dundee, Small-Polar-MMV Screening Library” (2021):
Hit rate of the full screen: of about 48,000 compounds, about 13,000 (27%) showed an effect of 50% or more. The list shows a part of the results.

System: Wolbachia pipientis
Assay: Anti-Wolbachia Cell-Based Screen
Format: functional
Parameters: scale not given: in the data most compounds retested in dose-response had high values
Settings: 5 µM

SMILES	Percent Effect [%]
Cc1noc(C(C)C)c1C(=O)NCCCN1CCCCCC1=O	122
O=C1CSc2ccc(C(=O)N3CCCC(n4ccnc4)C3)cc2N1 (stereo not given)	1.64
COCCN1CCN(Cc2coc(-c3ccccc3Cl)n2)CC1	-11.13
CC1c2ncc(COCc3ccccn3)n2CCN1C1CCCC1.O=C(O)C(F)(F)F.O=C(O)C(F)(F)F (stereo not given)	16.64
O=C(c1cccnc1SC/C=C/c1ccccc1)N1CCOCC(O)C1 (stereo not given)	8.468
COCC(Nc1ncnc2sc(C)c(C)c12)c1ccnn1C (stereo not given)	-1.475
O=C(Cc1ccsc1)N1CCc2ccc(=O)n(CC3CC3)c2CC1	-8.117
COc1cc(Cl)ccc1CNC(=O)N1CCC(n2cncn2)CC1	88.5
CC(C)N1C[C@@H](CO)[C@H](c2ccccc2)S1(=O)=O	103.9
CNS(=O)(=O)c1cccc(C(C)NCc2ccccc2)c1 (stereo not given)	-4.826
NC(=O)c1cc(C2CCCN(C(=O)CCc3cccs3)C2)n[nH]1 (stereo not given)	95.12
CCOc1ccc(CNCCCn2ccnc2)cc1OC	-15.55
C[C@H]1CN(C(=O)c2cccnc2)C[C@@]12CCN(CCN1CCCC1)C2=O	107.9
CCCC(O)CN1CC(C)(C)CN(C(=O)c2ccc(Cl)cc2)CC1=O (stereo not given)	78.76
CCn1cncc1Cn1cccc(C(F)(F)F)c1=O	2.585
OC(CN1CCCCc2ccccc21)Cn1cccn1 (stereo not given)	-5.145
CS(=O)(=O)N1CCC2(CC1)COC(COc1cccnc1)C2.O=C(O)C(F)(F)F (stereo not given)	-9.864
CCOCC(=O)N1Cc2[nH]nc(COCC3CC3)c2C1.O=C(O)C(F)(F)F	-0.4061
Cn1ccc(C(=O)NCC2(O)CCN(c3cnccn3)C2)n1 (stereo not given)	120.2
Cc1ccccc1N1CCCN(C(=O)CCCS(N)(=O)=O)CC1	-5.383
c1cc(CCN2CCCC2CN2CCCCC2)ccn1 (stereo not given)	39.01
O=C(O)Cn1nc(C2CC2)c2c(-c3ccc(F)cc3)ccnc21	106.5
CN(CCc1cccs1)C1CCCN(Cc2noc(C3CC3)n2)C1 (stereo not given)	-17.24
CN(C)c1nccnc1C1CCN(c2cnccn2)CC1	116.7
COc1cccc(CC(=O)N2CCCC(c3n[nH]c4nccnc34)C2)c1 (stereo not given)	81.22

SMILES	Percent Effect [%]
CCn1c(C)nnc1SCCNC(=O)CC1CCc2ccccc21 (stereo not given)	-3.198
CCN1Cc2c(C(=O)NCC3CC3)ncn2-c2ccccc2S1(=O)=O	19.38
COc1cccc(CN2CCCC(Nc3cccc(F)c3)C2)c1O (stereo not given)	-12.95
COc1ccccc1-n1nc(CC(C)C)nc1Cc1nnc(N)s1	123.6
CC1c2ncc(COCC3CC3)n2CCN1S(=O)(=O)N(C)C (stereo not given)	-6.883
CCO[C@@H]1CC[C@H]2[C@H]1OCCN2C(=O)C1CCOCC1	0.9043
CN1CC(Oc2ccc(Cl)cc2)=NC(SCC(=O)c2ccccc2)=N1	11.49
Cc1cccc(CNCCOc2ccc(S(C)(=O)=O)cc2)c1	16.11
O=C(Nc1ccccc1)N1CCn2nnc(COc3cccnc3)c2C1.O=C(O)C(F)(F)F	-20.87
Cc1nn(C)c(Cl)c1C1CCCN1C(=O)c1cccn1C (stereo not given)	113.6
Fc1cnc(N2C[C@@H](OCC3CCOCC3)[C@H]3OCCC[C@H]32)nc1.O=C(O)C(F)(F)F	83.11
COc1ccc(NC(C)C(=O)NCCc2cccs2)cc1F (stereo not given)	-5.142
Cc1n[nH]c(C)c1S(=O)(=O)N1CCC(Oc2cnccn2)CC1	120.8
CCOCC(=O)N1CCC(C2CCN(Cc3ccc(Cl)cc3)C2)CC1 (stereo not given)	-8.468
COc1cccc2cc(CNCc3ccnc(N4CCCCC4)c3)oc12	98.43
COCc1cc(CN(C)C(C(=O)O)c2cc(C)c(OC)c(C)c2)n[nH]1 (stereo not given)	0.7136
Cn1ncnc1-c1ccnc(N2CCC(C(O)c3cccs3)CC2)n1 (stereo not given)	-11.63
NC(=O)N1CCCC(C(=O)NCCOc2ccc(F)c(F)c2)C1 (stereo not given)	-0.02905
COCCN1CCC(CNC(=O)C2(NC(C)=O)CCCCC2)CC1	17.17
Cc1cc(F)cc(S(=O)(=O)Nc2noc(C)n2)c1	-6.165
O=C(C1CCOCC1)N1CC[C@H]2C[C@@H](c3ccncn3)O[C@@H]2C1	-5.284
CC(C)c1noc(C(C)N2CCN(CCN3CCCC3=O)CC2)n1 (stereo not given)	-2.358
Cc1ccc(C(=O)O)cc1S(=O)(=O)N(CC(C)O)c1ccccc1 (stereo not given)	-9.364
O=C(NCc1cccnc1)NCC(O)c1ccccc1C(F)(F)F (stereo not given)	-3.866
CCC/C=C/c1ccc(CN2CCCC2)cn1	-3.861

SMILES	Percent Effect [%]
CCN1CCCC(C)(C(=O)NCc2nnnn2-c2ccccc2)C1 (stereo not given)	65.9
O=C(c1n[nH]c2c1CCC2)N1CCCC1c1nc(-c2ccccn2)no1 (stereo not given)	14.67
COCCCNC(=O)c1c(C)noc1C(C)C	99.64
Cc1csc(CCNC(=O)c2ccc(N(C)C)c(F)c2)n1	-10.73
COc1cccc(C(C(=O)O)N2CCCN(C3CCCC3)CC2)c1OC (stereo not given)	17.91
CS(=O)(=O)NCc1n[nH]c2c1CCN(C(=O)c1ccsc1)C2	-6.349
CCc1nc2n(n1)CC(Nc1cc(C)nc3ncnn13)CC2 (stereo not given)	-9.549
CC(C)n1ccnc1C1CCN(C(=O)C2COc3ccccc3O2)CC1 (stereo not given)	-5.747
CC(c1nc(C2CC2)no1)N1CCN(CCS(C)(=O)=O)CC1 (stereo not given)	9.574
COCC(=O)N1CCC(c2nc3ccc(-c4ccccc4)cn3n2)CC1	4.971
Cc1cc(C)c(CNC(=O)N2CCCC2c2ccccn2)c(=O)[nH]1 (stereo not given)	93.91
CC(C)CCC(=O)Nc1ncn(CC(=O)N2CCCCCC2)n1	-19.43
Cc1nc(-c2ccc(S(=O)(=O)N3CCSC3)cc2)co1	-2.878
Cc1nc(C)c(COc2ccc(N(C)S(C)(=O)=O)cc2)s1	-26.99
CCCc1cc(C(=O)Nc2nc(SC)ns2)n(C)n1	129.6
O=C(O)C(F)(F)F.O=S(=O)(C1CC1)N1CCO[C@@H]2CC(COCc3cccnc3)C[C@H]21 (stereo not given in full)	111.9
CS(=O)(=O)NC[C@H]1OC[C@@H](NC2CCC(F)(F)CC2)[C@@H]1O	-4.949
CCC(C)NC(=O)CCNC(=O)c1c[nH]cc1-c1cccc(OC)c1 (stereo not given)	-21.59
COc1c(CNC2CCc3ccccc32)c(C)nn1C (stereo not given)	132.3
O=C(c1c[nH]c(=O)[nH]1)N1CCCC2(CCC(=O)N(C3CCCC3)C2)C1 (stereo not given)	5.666
CC(C)c1cc(C(=O)N2CCN(c3ccncc3)CC2)n(C)n1	12.18
CC(C)c1nccn1C1CCCN(C(=O)c2cc(C(N)=O)cs2)C1 (stereo not given)	117.7
Cc1ccccc1CN(CCN(C)C)Cc1ncc[nH]1	-7.334
COCCN(Cc1ccccn1)C(=O)CC1OCCc2ccccc21 (stereo not given)	-5.998
O=C(O)CN1CCC(c2ccccc2)CC1	-2.297

SMILES	Percent Effect [%]
CC(C)c1ncc2c(n1)CN(Cc1cccc3c1OCCO3)CC2	21.53
Cn1cnn(CC(=O)NCc2ccccc2F)c1=O	-8.996
CN(C)c1cccc(C(=O)NCC2(O)CCOCC2)c1	-18.41
O=S(=O)(N1CCOCC1)N1CCC(Oc2cnccn2)CC1	115
CN(Cc1nnc(C2CC2)n1C)C1CCN(Cc2ccc(F)cc2)C1 (stereo not given)	5.91
Cc1cccc2c1nc1n2[C@@H](CNC(=O)CCC(=O)O)COC1	-14.2
O=C(Cc1ccccc1F)NCCN1CCOCC1	3.995
CCN(CC)S(=O)(=O)N1CC[C@H](c2ccccc2)[C@@H]2[C@H]1CCCCN2C	135.6
COc1ccccc1CN1CCCCC1c1n[nH]cc1-c1cc(C)no1.Cl (stereo not given)	107.2
OCC1CCCCN1Cc1nc(Cc2cccc(F)c2)no1 (stereo not given)	-3.414
Cc1nc(CN(C)Cc2csc(-c3cccs3)n2)co1	-5.147
CN(C(=O)CNC(=O)CC(C)(C)C)C1CCN(c2ccccn2)CC1	12.99
CN(Cc1ccco1)C(=O)[C@@]12CNC[C@@H]1CN(C1CCCC1)C2	-1.971
Cc1cccc(N2CCCC3(C2)CN(c2nncs2)CCO3)c1 (stereo not given)	-21.39
COCC(=O)NCc1cc(=O)n2c(n1)CN(CC1CC1)CCC2.O=C(O)C(F)(F)F	83.83
Cc1nc(C2CCCN2Cc2nnc(C3CC3)o2)no1 (stereo not given)	5.301
Cc1cccnc1CNc1ccc(C(=O)N2CCc3ccccc32)cn1	0
Cc1nn(C)c2nc(N(Cc3cnn(C)c3)C3CCCCC3)sc12	-14.1
CC(C)(C)C(=O)c1ccsc1NC(=O)CCNC(=O)c1ccco1	-2.755
CN(Cc1cccs1)C1CCC[C@@H]2CN(C(=O)c3cnccn3)C[C@H]12.O=C(O)C(F)(F)F (stereo not given in full)	14.26
O=C(CN1CCCS(=O)(=O)CC1)NCc1ccccc1F	-8.655
CSc1nccc(N2CCCC(c3nccn3C(C)C)C2)n1 (stereo not given)	6.418
Cn1cccc1C(CNC(=O)COc1ccc(Cl)cc1Cl)N1CCCC1 (stereo not given)	-0.05475
Cl.O=C(NCc1ccc(Cl)cc1)N1CCN(CC(O)C2CC2)CC1 (stereo not given)	116
Cc1cccc(-n2nc(CC(C)C)nc2CS(C)(=O)=O)c1	2.26
